We go through twelve compounds from PubChem BioAssay (NCATS).

Results filed as inconclusive are left out. The list shows a part of the results. Activity calls are given as the source filed them. Unless noted, the call rests on the fitted dose curve; in most records, active means well fitted curve in the direction sought with a large enough effect; inconclusive means small, poorly fitted or top-dose-only effect, or another doubt; inactive means no such curve, though single readings can be large; an effect the other way counts as inactive or inconclusive.

Test [1] is described as follows: qHTS screen for small molecules that inhibit ELG1-dependent DNA repair: Hit Confirmation in Cell-Based Luciferin Assay (AID 624247). Further: potency means the concentration at half of the fitted maximal effect. To be noted: cell-free firefly luciferase luminescence counter-screen, ViewLux. In short, it runs like this: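 Cell-free confirmation: 23 nL compound pin-transferred onto luciferin substrate reagent, then luciferase added. Luminescence read on a CCD imager; loss of signal flags luciferase-reporter interference.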
For orientation: qHTS replaces the single test concentration by a dilution series.

Test [2] has as its target ATPase family AAA domain-containing protein 5 (Homo sapiens) (UniProt Q96QE3). Description: HTS assay for small molecules that inhibit ELG1-dependent DNA repair in human embryonic kidney (HEK293T) cells expressing luciferase-tagged ELG1: Hit Confirmation (AID 624248). Further: potency means the concentration at half of the fitted maximal effect; nearly all actives have a fitted effect of over 55% in size. To be noted: HEK293T ELG1-luciferase levels, luminescence; cells co-treated with 5-fluorouridine. The procedure, abridged: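 Cells (2,000/well) received 5-Fluorouridine plus pin-transferred compound or DMSO and were incubated 16 hr at 37 °C, 5% CO2. Luciferase activity was read by ONE-Glo luminescence after 30 min at room temperature; inhibitors suppress the signal.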

For test [3] the target is unchanged. Description: qHTS screen for small molecules that inhibit ELG1-dependent DNA repair in human embryonic kidney (HEK293T) cells expressing luciferase-tagged ELG1: Hit Confirmation using MMS Stimulated ELG1 (AID 624249). Further: potency means the concentration at half of the fitted maximal effect; nearly all actives have a fitted effect of over 60% in size. To be noted: HEK293T luciferase-tagged ELG1 level. In short, it runs like this:
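HEK293T cells carrying ELG1-luciferase, compounds added about 5 h after plating together with MMS at 10 µM final. Luciferase activity read 16 h after compound addition; suppression of signal scored.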

Test [4] is described as follows: qHTS screen for small molecules that inhibit ELG1-dependent DNA repair: Hit Confirmation with MMS Viability (AID 624251). Further: potency means the concentration at half of the fitted maximal effect; nearly all actives have a fitted effect of over 60% in size. To be noted: Cell viability with MMS. The procedure, abridged:
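Reporter HEK293T cells (ELG1-luc) receive compounds about 5 hours after plating, alongside 10 µM MMS, and are scored for viability by CellTiter-Glo following 16 hours of treatment.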

Test [5] addresses Luciferin 4-monooxygenase (Photinus pyralis) (UniProt P08659). Description: qHTS screen for small molecules that inhibit ELG1-dependent DNA repair: Hit Confirmation in Biochemical Luciferin Assay (AID 624253). Further: on the % scale 0 is the no-effect control and ±100 the full control effect. In short, it runs like this: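 Cell-free firefly luciferase counterassay: compounds were added to substrate reagent, then luciferase enzyme was added. Luminescence read on a CCD-based imager.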

The target of test [6] is Peroxisome proliferator-activated receptor alpha (Homo sapiens) (UniProt Q07869). Nature of the test: qHTS assay for small molecule agonists of the peroxisome proliferator-activated receptor alpha (PPARalpha) signaling pathway (AID 651778). Further: % of control where 0% means no effect. As to conditions: PathHunter PPARalpha complementation, chemiluminescence, 6 h; max response: stronger effect = higher value. The procedure, abridged:
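Cells plated at 2,000/well and held overnight at 37 C, 5% CO2, then compound added by pin tool for 6 hr; after PathHunter detection reagent and 60 min at room temperature, chemiluminescence from enzyme complementation was read.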

The nature of test [7]: qHTS assay for small molecule agonists of the antioxidant response element (ARE) signaling pathway measured by Nrf2-dependant transcriptional activity (AID 720636; active means well fitted curve in the direction sought with a large enough effect in the repeat runs; an effect the other way counts as inactive or inconclusive; further: potency means the concentration at half of the fitted maximal effect;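 on activation: HepG2 cells with an ARE-driven luciferase reporter; % of control where 0% means no effect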). The procedure, abridged:
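ONE-Glo luminescence, read 30 min after reagent addition at room temperature, reflected ARE reporter activity in HepG2 cells that had been incubated with compound for 16 hr at 37 C in 1% dialyzed FBS.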

A short description of test [8]: qHTS assay for small molecule agonists of the antioxidant response element (ARE) signaling pathway measured by Nrf2-dependant transcriptional activity - cell viability counter screen (AID 720653; active means well fitted curve in the direction sought with a large enough effect in the repeat runs; an effect the other way counts as inactive or inconclusive; further: potency means the concentration at half of the fitted maximal effect). To be noted: ARE-bla HepG2 viability, CellTiter-Glo ATP luminescence, 16 h; max response: stronger effect = lower value. In short, it runs like this: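 ARE-bla HepG2 cells (2,000/well) rested 5 hrs at 37C/5% CO2, then exposed to compounds in DMSO for 16 hrs. Viability was read in the same wells as intracellular ATP by luminescence, 30 min at room temperature after reagent addition.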

The nature of test [9]: qHTS assay for cell viability of HEK293 cells (AID 743288). Further: potency means the concentration at half of the fitted maximal effect; nearly all actives have a fitted effect of over 50% in size. As to conditions: ATP luminescence (CellTiter-Glo), 18 h; max response: stronger effect = lower value. The procedure, abridged:
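Parental HEK293 cells, 2,000 per well, preincubated at least 5 h at 37 C, then exposed to compounds in DMSO for 18 h at 37 C. Viability by CellTiter-Glo ATP luminescence after 30 min at room temperature.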

Test [10] can be described thus: qHTS assay for cell viability of the p53RE-bla HCT-116 cell line (AID 743292). Further: potency means the concentration at half of the fitted maximal effect; nearly all actives have a fitted effect of over 55% in size. In short, it runs like this:
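After plating at 4,000 cells per well and a 5 h rest at 37 C, HCT-116 cells carrying p53RE-bla received test chemicals in DMSO. Sixteen hours later at 37 C, CellTiter-Glo was added and luminescence recorded following 30 min at room temperature.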

Test [11] in a line: qHTS assay for small molecule activators of the human pregnane X receptor (PXR) signaling pathway (AID 720659; call rule not given here; further: 0% is about no effect).
Test [12] can be described thus: qHTS Assay for Identifying Gametocytocidal Compounds (AID 743244). Further: potency means the concentration at half of the fitted maximal effect. To be noted: P. falciparum 3D7 stage III-V gametocytes, alamarBlue, 72 h; max response: stronger effect = lower value. The procedure, abridged: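 Stage III–V gametocytes of P. falciparum 3D7 were seeded at 20,000 cells/well onto pre-dispensed compounds. After 72 h, 37 °C, 5% CO2, alamarBlue was added for another 24 h.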

Test [13] has as its target Cytochrome P450 3A4 (Homo sapiens) (UniProt P08684). Description: qHTS Assay for Activators of Cytochrome P450 3A4 (AID 885). Further: nearly all actives have a fitted effect of over 65% in size. In short, it runs like this: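 Human CYP3A4 (20 nM) with Luciferin-PPXE at 25 uM (its KM) in 200 mM KPO4; 10 min compound preincubation, then NADPH regeneration and 60 min reaction at RT. Luciferin read by luminescence; normalized to 57 uM ketoconazole full inhibition.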

Test [14] is described as follows: qHTS assay for environmental chemicals that activate the Aryl hydrocarbon Receptor (AhR) signaling pathway (AID 651777). Further: potency means the concentration at half of the fitted maximal effect; nearly all actives have a fitted effect of over 15% in size. As to conditions: 1A2-DRE human hepatoma cells, luciferase, 24 h; activation: stronger effect = higher value. In short, it runs like this: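 Following a 24 hr incubation with test chemicals at 37 C and 5% CO2, 1A2-DRE human hepatoma cells received One-Glo reagent; after 30 min at room temperature, luciferase output reflected CYP1A2 induction via AhR.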

Test [15] has as its target Cytochrome P450 2C9 (Homo sapiens) (UniProt P11712). Description: qHTS Assay for Inhibitors and Substrates of Cytochrome P450 2C9 (AID 883). Further: nearly all actives have a fitted effect of over 60% in size. Further: potency means the concentration at half of the fitted maximal effect. On activity change, negative = inhibition: on the % scale 0 is the no-effect control and ±100 the full control effect. In short, it runs like this: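 CYP2C9 deoxyluciferin hydroxylation, 37C, 60 min with NADPH regeneration; 10nM enzyme, 100uM Luciferin-H (KM). Glo detection reagent stopped reaction; luminescence normalized to sulphaphenazole (57uM) full inhibition.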

Test [16] deals with Cytochrome P450 3A4 (Homo sapiens) (UniProt P08684). Description: qHTS Assay for Inhibitors and Substrates of Cytochrome P450 3A4 (AID 884). Further: potency means the concentration at half of the fitted maximal effect; nearly all actives have a fitted effect of over 50% in size. In short, it runs like this: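 20 nM human CYP3A4 with 25 uM Luciferin-PPXE (at KM) in 200 mM KPO4, preincubated 10 min with compound; NADPH regeneration started a 60 min RT reaction. Luciferin detected by luminescence, normalized to 57 uM ketoconazole as full inhibition.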

Test [17] deals with Cytochrome P450 2D6 (Homo sapiens) (UniProt P10635). Nature of the test: qHTS Assay for Inhibitors and Substrates of Cytochrome P450 2D6 (AID 891).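 Further: luciferin methyl ether substrate demethylated by CYP2D6 with NADPH regeneration; on the % scale 0 is the no-effect control and ±100 the full control effect; nearly all actives have a fitted effect of over 60% in size.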 The procedure, abridged: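 Human CYP2D6 (5 nM) with 30 uM Luciferin-ME EGE (at Km) in 100 mM KPO4, compound preincubated 10 min, then NADPH regeneration system for 60 min at room temperature. Luciferin read by luminescence; normalized to 1.43 uM quinidine.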

Test [18] has as its target Tyrosine-protein kinase Yes (Homo sapiens) (UniProt P07947). Nature of the test: qHTS for small molecule inhibitors of Yes1 kinase: Primary Screen (AID 686947). To be noted: Yes1 kinase biochemical qHTS inhibition. In short, it runs like this: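 Yes1 (4 nM) preincubated 20 min with compound, then 60 min room-temperature reaction with 0.1 mM ATP and 0.3 mg/mL poly(E4Y) in pH 7.5 Tris, 10 mM MgCl2. ADP measured by ADP-Glo luminescence, normalised to enzyme/no-enzyme controls.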

Test [19] deals with Flap endonuclease 1 (Homo sapiens) (UniProt P39748). Nature of the test: qHTS Assay for the Inhibitors of FEN1: Confirmatory Assay for Cherry-picked Compounds (AID 720498). As to conditions: FEN1 flap cleavage, TAMRA/BHQ2 fluorogenic DNA substrate. In short, it runs like this:
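FEN1 at 10 nM was preincubated with compound for 15 min at room temperature, then 50 nM (final) double-flap DNA substrate was added. TAMRA fluorescence released from the BHQ-2-quenched flap was read at 0 and 15 min (ex 525/em 598 nm).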

Test [20] concerns the target DNA polymerase eta (Homo sapiens) (UniProt Q9Y253). Description: qHTS for Inhibitors of Polymerase Eta: Confirmatory Assay for Cherry-picked Compounds (AID 720502). Further: potency means the concentration at half of the fitted maximal effect. To be noted: Pol eta primer extension, TAMRA/BHQ fluorescence, 10 min. The procedure, abridged: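 Readout: TAMRA dequenching, ex 525/em 598 nm, read at 0 and 10 min. Enzyme: 10 nM human Pol eta, preincubated with compound 15 min RT. Substrate: 50 nM final annealed primer/reporter/template duplex.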

A short description of test [21]: qHTS profiling of the MIPE4 collection as inhibitors of Plasmodium falciparum (3D7) proliferation (AID 743344; call rule not given here;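 further: scaled between DMSO vehicle wells and 0.29 µM artemisinin as full inhibition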). To be noted: P. falciparum 3D7 in erythrocytes, SYBR Green DNA fluorescence, 72 h; at 5.51 µM (top of the series) unless noted. In short, it runs like this: (§1)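 Erythrocytes infected with P. falciparum (0.3% parasitemia, 2.5% hematocrit) incubated with compounds 72 h at 37 C, 5% CO2. Lysis with saponin/Triton buffer containing SYBR Green I, overnight at room temperature in the dark; DNA fluorescence (485/535 nm) normalised to 0.29 uM artemisinin and DMSO.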

Test [22] can be described thus: qHTS profiling of the MIPE4 collection as inhibitors of Plasmodium falciparum (DD2) proliferation (AID 743345; call rule not given here). To be noted: P. falciparum Dd2 in erythrocytes, SYBR Green DNA, 72 h; at 5.51 µM (top of the series) unless noted. In short, it runs like this: as §1
Test [23] in a line: qHTS profiling of the MIPE4 collection as inhibitors of Plasmodium falciparum (DD2) proliferation (Rep 2) (AID 743346; call rule not given here). To be noted: P. falciparum Dd2 in erythrocytes, SYBR Green DNA, 72 h; at 5.51 µM (top of the series) unless noted. The procedure, abridged:
as §1

Test [24] is described as follows: qHTS profiling of the MIPE4 collection as inhibitors of Plasmodium falciparum (HB3) proliferation (AID 743347; call rule not given here;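 further: plate controls were DMSO vehicle wells for no effect and artemisinin wells for full effect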). As to conditions: P. falciparum HB3 in erythrocytes, SYBR Green DNA, 72 h; at 5.51 µM (top of the series) unless noted. The procedure, abridged:
as §1

Cytochrome P450 3A4 (Homo sapiens), sequence (P08684 whole entry, looked up): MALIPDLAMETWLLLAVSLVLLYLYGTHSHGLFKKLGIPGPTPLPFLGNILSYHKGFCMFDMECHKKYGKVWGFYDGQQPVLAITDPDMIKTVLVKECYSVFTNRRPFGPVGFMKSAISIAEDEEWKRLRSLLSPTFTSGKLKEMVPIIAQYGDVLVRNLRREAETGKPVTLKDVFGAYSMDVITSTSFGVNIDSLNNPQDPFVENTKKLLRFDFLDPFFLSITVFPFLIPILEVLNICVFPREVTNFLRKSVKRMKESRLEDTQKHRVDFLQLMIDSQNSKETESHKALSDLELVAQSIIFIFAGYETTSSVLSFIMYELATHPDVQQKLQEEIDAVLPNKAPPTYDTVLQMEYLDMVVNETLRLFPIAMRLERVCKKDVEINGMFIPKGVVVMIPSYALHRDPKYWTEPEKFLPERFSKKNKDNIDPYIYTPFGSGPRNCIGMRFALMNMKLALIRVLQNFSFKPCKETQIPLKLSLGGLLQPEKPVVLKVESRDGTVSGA
ATPase family AAA domain-containing protein 5 (Homo sapiens), sequence (Q96QE3 whole entry, looked up, the tested form may be a part): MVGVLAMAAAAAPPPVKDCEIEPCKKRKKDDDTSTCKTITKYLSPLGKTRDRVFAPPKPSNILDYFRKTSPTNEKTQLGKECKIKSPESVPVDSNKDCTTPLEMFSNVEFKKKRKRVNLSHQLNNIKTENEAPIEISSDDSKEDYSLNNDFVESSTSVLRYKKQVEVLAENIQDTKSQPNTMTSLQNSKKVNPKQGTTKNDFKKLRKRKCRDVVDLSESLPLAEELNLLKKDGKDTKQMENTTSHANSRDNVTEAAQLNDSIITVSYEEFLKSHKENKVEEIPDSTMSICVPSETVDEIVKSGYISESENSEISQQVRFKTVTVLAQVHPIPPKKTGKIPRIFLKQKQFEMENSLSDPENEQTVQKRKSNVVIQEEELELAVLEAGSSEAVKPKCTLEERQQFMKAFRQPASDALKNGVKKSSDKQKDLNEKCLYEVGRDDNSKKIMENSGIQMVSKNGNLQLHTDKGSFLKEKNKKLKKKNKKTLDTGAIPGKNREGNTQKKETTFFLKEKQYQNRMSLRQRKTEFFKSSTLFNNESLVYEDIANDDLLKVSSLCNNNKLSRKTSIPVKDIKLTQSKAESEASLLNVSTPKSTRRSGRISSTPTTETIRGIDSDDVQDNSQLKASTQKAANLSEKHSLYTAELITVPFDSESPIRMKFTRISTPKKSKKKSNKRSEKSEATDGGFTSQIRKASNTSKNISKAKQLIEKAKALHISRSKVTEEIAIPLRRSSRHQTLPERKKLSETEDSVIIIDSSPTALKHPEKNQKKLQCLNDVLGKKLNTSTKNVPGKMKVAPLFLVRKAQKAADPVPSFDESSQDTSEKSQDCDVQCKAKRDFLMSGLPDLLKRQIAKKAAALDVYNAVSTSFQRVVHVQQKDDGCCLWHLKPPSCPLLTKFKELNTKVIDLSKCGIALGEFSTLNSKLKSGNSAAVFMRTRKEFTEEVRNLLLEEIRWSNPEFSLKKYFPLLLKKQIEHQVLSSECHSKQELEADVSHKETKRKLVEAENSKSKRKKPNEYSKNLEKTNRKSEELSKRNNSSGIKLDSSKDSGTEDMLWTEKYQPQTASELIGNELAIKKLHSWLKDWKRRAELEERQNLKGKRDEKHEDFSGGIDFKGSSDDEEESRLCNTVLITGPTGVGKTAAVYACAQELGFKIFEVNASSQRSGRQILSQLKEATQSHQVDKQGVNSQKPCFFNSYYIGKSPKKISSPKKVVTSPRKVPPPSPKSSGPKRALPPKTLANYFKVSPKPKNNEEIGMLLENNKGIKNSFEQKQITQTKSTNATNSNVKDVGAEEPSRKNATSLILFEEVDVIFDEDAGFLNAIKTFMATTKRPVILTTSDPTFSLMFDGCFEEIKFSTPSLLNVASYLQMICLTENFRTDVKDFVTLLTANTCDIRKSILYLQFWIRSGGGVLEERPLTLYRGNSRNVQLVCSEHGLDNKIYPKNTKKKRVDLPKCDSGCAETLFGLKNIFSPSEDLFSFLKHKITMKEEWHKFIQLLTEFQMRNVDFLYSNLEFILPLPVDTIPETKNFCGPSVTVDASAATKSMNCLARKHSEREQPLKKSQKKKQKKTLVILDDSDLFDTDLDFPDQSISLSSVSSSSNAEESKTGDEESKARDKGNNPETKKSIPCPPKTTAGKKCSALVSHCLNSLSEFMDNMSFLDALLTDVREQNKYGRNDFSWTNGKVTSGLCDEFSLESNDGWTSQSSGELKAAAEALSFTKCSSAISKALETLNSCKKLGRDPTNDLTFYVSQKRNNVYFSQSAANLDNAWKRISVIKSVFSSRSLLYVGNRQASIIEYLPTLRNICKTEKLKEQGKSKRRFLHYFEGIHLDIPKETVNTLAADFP
Cytochrome P450 2C9 (Homo sapiens), sequence (P11712 whole entry, looked up): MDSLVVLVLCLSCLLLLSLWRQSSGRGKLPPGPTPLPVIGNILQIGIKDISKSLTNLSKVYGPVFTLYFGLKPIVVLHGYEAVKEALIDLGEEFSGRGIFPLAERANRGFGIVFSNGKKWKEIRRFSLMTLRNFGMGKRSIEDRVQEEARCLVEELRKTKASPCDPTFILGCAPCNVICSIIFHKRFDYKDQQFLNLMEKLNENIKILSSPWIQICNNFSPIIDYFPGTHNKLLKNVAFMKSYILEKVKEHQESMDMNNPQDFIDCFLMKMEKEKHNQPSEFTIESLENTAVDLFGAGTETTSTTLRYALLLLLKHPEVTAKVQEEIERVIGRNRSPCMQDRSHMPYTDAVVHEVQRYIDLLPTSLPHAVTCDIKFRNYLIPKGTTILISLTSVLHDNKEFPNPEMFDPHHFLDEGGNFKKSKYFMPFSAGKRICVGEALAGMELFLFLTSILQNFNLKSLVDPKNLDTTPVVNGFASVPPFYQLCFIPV
DNA polymerase eta (Homo sapiens), sequence (Q9Y253 whole entry, looked up): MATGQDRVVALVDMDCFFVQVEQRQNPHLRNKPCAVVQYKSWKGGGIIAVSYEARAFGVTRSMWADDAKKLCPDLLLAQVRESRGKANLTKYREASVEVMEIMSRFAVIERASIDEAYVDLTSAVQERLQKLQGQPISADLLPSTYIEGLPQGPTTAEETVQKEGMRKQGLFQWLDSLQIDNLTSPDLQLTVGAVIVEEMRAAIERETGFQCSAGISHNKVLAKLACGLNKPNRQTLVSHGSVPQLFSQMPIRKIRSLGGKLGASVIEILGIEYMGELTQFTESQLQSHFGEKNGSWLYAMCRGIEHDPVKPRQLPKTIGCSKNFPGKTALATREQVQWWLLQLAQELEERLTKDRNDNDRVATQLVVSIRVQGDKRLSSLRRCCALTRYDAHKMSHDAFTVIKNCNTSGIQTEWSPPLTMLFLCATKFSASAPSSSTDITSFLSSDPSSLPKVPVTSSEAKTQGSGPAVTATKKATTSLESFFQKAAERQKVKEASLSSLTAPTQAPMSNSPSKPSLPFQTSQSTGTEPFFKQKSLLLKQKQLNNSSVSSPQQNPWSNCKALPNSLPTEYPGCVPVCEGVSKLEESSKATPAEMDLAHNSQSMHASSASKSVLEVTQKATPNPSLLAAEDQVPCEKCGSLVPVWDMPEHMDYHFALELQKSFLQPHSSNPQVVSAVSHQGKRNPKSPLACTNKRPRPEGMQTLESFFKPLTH
Cytochrome P450 2D6 (Homo sapiens), sequence (P10635 whole entry, looked up): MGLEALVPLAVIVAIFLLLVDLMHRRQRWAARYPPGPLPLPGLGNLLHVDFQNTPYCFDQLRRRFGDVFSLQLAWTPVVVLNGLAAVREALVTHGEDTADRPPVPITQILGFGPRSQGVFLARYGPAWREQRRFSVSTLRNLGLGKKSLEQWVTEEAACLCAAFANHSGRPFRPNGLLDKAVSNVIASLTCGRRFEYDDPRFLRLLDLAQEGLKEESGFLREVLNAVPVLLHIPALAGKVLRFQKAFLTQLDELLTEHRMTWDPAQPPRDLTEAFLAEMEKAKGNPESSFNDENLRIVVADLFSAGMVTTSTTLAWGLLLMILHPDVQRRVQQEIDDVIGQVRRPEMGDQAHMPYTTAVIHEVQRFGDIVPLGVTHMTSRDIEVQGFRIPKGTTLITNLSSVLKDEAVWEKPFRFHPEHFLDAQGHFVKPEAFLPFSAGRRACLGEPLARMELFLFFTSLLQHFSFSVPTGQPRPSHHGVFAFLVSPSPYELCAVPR
Tyrosine-protein kinase Yes (Homo sapiens), sequence (P07947 whole entry, looked up): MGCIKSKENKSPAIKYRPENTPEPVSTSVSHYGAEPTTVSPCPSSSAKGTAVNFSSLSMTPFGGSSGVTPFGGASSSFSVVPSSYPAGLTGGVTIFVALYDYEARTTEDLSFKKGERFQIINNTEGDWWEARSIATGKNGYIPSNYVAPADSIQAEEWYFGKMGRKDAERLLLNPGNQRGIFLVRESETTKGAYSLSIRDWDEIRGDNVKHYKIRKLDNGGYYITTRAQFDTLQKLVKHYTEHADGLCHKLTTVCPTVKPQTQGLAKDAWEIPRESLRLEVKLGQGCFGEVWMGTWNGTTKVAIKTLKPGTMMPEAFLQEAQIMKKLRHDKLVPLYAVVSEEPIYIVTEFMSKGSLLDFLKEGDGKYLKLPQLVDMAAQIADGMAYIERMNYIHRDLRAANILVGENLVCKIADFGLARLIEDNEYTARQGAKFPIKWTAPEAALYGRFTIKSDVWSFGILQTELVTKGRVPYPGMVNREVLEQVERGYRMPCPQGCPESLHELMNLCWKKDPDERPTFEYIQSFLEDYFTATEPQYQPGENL
Flap endonuclease 1 (Homo sapiens), sequence (P39748 whole entry, looked up): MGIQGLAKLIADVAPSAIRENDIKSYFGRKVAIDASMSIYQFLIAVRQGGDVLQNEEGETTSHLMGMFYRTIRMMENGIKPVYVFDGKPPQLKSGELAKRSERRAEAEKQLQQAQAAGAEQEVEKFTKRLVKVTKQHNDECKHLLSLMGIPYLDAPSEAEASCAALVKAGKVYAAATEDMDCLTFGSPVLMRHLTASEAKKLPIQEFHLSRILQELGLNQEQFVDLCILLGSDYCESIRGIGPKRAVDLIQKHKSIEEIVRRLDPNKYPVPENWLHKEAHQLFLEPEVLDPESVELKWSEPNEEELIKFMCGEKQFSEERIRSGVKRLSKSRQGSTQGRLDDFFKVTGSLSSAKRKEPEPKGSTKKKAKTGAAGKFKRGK

For the compound `CC(=O)[O][Sn]([c]1ccccc1)([c]1ccccc1)[c]1ccccc1`, the Potency was 1.99 µM (active) in test [1], 1.58 µM (active) in [2], 0.281 µM (active) in test [3] and 0.281 µM (active) in test [4].

For the compound `C[C@@H]1C[C@H]2CC[C@H](O2)[C@H](C)C(=O)O[C@@H](C)C[C@@H]2CC[C@@H](O2)[C@@H](C)C(=O)O[C@H](C)C[C@H]2CC[C@H](O2)[C@H](C)C(=O)O[C@@H](C)C[C@@H]2CC[C@@H](O2)[C@@H](C)C(=O)O1`, the Potency in test [2] is 14.1 µM (active); in test [3], 0.0889 µM (active); in test [4], 0.0997 µM (active). Further, the outcome in [5] was inactive.

As to `[Cl][Sn]([c]1ccccc1)([c]1ccccc1)[c]1ccccc1`, the max response in test [6] was -6.19% (inactive). Also, the Potency was 0.486 µM (active) in test [7], 0.891 µM (active) in [8], 2.82 µM (active) in [9] and 7.94 µM (active) in test [10]. Further, the result in test [11] was inactive.

Turning to `S=C([S-])NCCNC(=S)[S-].[Mn+2]`, the Potency in [7] was 61.1 µM (active).

Take `CC[C@@H](C(=O)[C@@H](C)[C@@H](O)[C@H](C)[C@@H]1O[C@@H]([C@@H](CC)C(=O)O)CC[C@@H]1C)[C@H]1O[C@]2(C=C[C@@H](O)[C@]3(CC[C@@](C)([C@H]4CC[C@](O)(CC)[C@H](C)O4)O3)O2)[C@H](C)C[C@@H]1C`: in test [12], the Potency is 0.235 µM (active).

As to `Cc1c2ccccc2c(C)c2c1ccc1ccccc12`, the Potency result in test [13] is “inactive”. The Potency in [14] is 25.1 µM (active).

Consider `COC(=O)C1C(c2ccccc2)C2C(=O)c3c(OC)cc(OC)cc3O[C@@]12c1ccc(OC)cc1` (some centres not stated), for which the activity change, negative = inhibition was -4.65% [at 11.4 µM] (inactive) in [15] and -16.4% [at 11.4 µM] (inactive) in [17]. Further, the Potency in [16] is 3.98 µM (active). Besides, the activity change, positive = activation in test [13] was -68.8% [at 11.4 µM] (inactive).

With `CC/C(=C(\c1ccc(O)cc1)c1ccc(OCCN(C)C)cc1)c1ccccc1`, in test [7], the Potency result was “inactive”. The Potency in test [8] is 25.1 µM (active).

For `COc1cc(O)c2c(c1)/C=C/C[C@H](O)[C@H](O)C(=O)/C=C\C[C@H](C)OC2=O`, the Potency in [18] is 2.44 µM (active).

In the case of `CN(C)CCC(=O)[C@@]1(O)CC[C@H]2[C@H]3CC=C4C[C@@H](O)CC[C@]4(C)[C@H]3CC[C@]21C`, the Potency in test [15] was 2.51 µM (active).

For the compound `COc1cccc(N2C(=O)NC(=O)/C(=C\c3ccc([N+](=O)[O-])s3)C2=O)c1`, the Potency in test [19] was 8.49 µM (active); in test [20], 37.9 µM (active).

In test [21], `COC(=O)C1(O)CC2OC1(C)n1c3ccccc3c3c4c(c5c6ccccc6n2c5c31)C(=O)NC4` (configuration not stated) had a parasite growth, % of DMSO control of 4.95%. Besides, in [22], the parasite growth remaining, % of DMSO control (lower = more inhibition) was 7.86%. The parasite growth, % of control (lower = inhibition) in test [23] was determined as 21.3%. The growth, % of control in test [24] came to 4.75%.
